Screens from PubChem.
ELG1 genotoxic – genotoxicity induction in ELG1-luciferase HEK293T cells. HEK293T ELG1-luciferase reporter, luminescence, 16 h. Potency, µM (titrated, usually from 46 µM), usual class: activators. 330,000 compounds, 1.3% hits. AID 504466; also: nearly all actives have a fitted effect of over 60% in size
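HEK293T cells expressing luciferase-tagged ELG1 were treated with compound or DMSO for 16 hr at 37°C. Luciferase activity was then read after 30 min with ONE-Glo at room temperature; rising signal flags genetic stress.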
SMN2 splice up – enhancers of SMN2 splice variant expression; HEK293 SMN2-luciferase splicing reporter, luminescence, 30-36 h; Potency, µM (titrated, usually from 46.1 µM), hits mostly activators; 210,000 compounds, 2.8% hits; AID 1458; also: nearly all actives have a fitted effect of over 55% in size
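HEK293 cells carry an SMN2 […]–luciferase reporter in which exon 7 inclusion puts luciferase in frame. Cells were plated 10-12 h before compound addition, then incubated 30-36 h at 37C. ONE-Glo luminescence was read; sodium butyrate at 4.5 mM final served as control.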
NPC1 promoter act – NPC1 promoter activation; Huh7 NPC1 promoter luciferase reporter, 24 h; Potency, µM (titrated, usually from 9.22 µM), actives largely listed as activators; 320,000 compounds, 2.4% hits; AID 485313; also: nearly all actives have a fitted effect of over 60% in size
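Huh7 reporter cells (NPC1 promoter driving luciferase) are dosed with compound for 24 h at 37 °C, 5% CO2; luciferase detection reagent is then added and luminescence measured after 10 min at ambient temperature.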
FLuc modulator – firefly luciferase modulation, counter-screen for miR-21 project | P08659 | purified FLuc, Km substrates, luminescence inhibition | Potency, µM (titrated, usually from 57.5 µM), actives largely listed as inhibitors | 360,000 compounds, 6.9% hits; also: nearly all actives have a fitted effect of over 55% in size
Target sequence (P08659 whole entry, looked up): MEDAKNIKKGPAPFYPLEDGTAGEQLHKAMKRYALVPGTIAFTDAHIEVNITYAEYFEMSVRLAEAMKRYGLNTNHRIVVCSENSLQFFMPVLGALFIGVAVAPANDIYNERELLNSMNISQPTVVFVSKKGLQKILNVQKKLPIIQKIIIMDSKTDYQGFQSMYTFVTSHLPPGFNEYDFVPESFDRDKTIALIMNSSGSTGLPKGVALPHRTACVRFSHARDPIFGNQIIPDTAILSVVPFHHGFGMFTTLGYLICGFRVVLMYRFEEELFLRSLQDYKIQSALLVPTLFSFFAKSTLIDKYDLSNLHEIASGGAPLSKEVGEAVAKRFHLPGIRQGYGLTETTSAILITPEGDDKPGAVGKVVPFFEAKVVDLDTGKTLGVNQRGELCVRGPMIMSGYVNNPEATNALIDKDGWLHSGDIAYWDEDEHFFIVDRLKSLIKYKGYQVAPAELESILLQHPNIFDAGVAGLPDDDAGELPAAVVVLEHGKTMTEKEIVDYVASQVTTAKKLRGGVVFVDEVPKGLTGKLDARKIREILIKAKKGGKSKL
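Purified P. pyralis luciferase (10nM final) with 10uM D-luciferin and 10uM ATP (Km levels) in 50mM Tris acetate pH 7.5, 10mM Mg acetate, 0.01% Tween-20, 0.05% BSA; qHTS 6-point titration, ~60 µM downward; luminescence read.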
Rab9 promoter act – activates the Rab9 promoter; Huh7 Rab9 promoter-luciferase reporter, luminescence, 24 h; 320,000 compounds, 2.8% hits; AID 485297; Potency, µM (doses to about 9.22 µM), usual class: activators; also: nearly all actives have a fitted effect of over 60% in size
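Huh7 cells stably carrying Rab9 promoter–luciferase reporter, plated 1500 cells/well, compound added after 2 h and incubated 24 h at 37 °C; luciferase luminescence then read after 10 min with detection reagent.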
Hits are given with their value; i = inactive; ? = inconclusive; nt = no result given; [ ] = remark or other dose. Most compounds without a hit are left out; they make up all but 7.4% or so of the library. Calls follow the shape of the dose curve; as a rule, active = well fitted curve in the direction sought with a large enough effect; inconclusive = small, poorly fitted or top-dose-only effect, or another doubt; inactive = no such curve, though single readings can be large; an effect the other way counts as inactive or inconclusive.

SMILES	ELG1 genotoxic	SMN2 splice up	NPC1 promoter act	FLuc modulator	Rab9 promoter act
COc1ccc(/C=N/OC(=O)Nc2ccc(Cl)cc2)c(OC)c1	i	nt	i	12µM	i
CCCCCCCCC(=O)N/N=C/c1ccccn1	i	i	i	i	i
Cc1cc2ncc(C(=O)Nc3ccsc3C(=O)O)c(C)n2n1	?	i	?	12µM	?
CC#CCN1c2ccccc2[C@]23C[C@@H](C(=O)OC)N(S(=O)(=O)c4ccc(Br)cc4)C2=NC(C(=O)OC)=C(C(=O)OC)[C@H]13	nt	i[9.22 µM]	nt	nt	nt
Cc1cc2nc(-c3cccnc3SCC(=O)NC(C)C)[nH]c2cc1C	23µM	11µM	2.8µM	2.7µM	2.2µM
Cc1csc(SCC(=O)NC2CCC(C)CC2)n1 (stereo not drawn)	?	nt	i	i	i
CCOc1ccc(/C=C/C(=O)c2c(O)cc(C)oc2=O)cc1	i	nt	?	6.7µM	?
Cc1ccccc1-n1c(C)cc(/C=N/NC(=O)c2ccncc2)c1C	i	i	i	3.8µM	i
COc1ccccc1Cn1c(CNS(=O)(=O)c2ccc3c(c2)CCCC3)nc2cccnc21	nt	nt	nt	i	nt
C=CCN=c1scc(C)n1/N=C/c1ccc(O)c(O)c1	?	16µM	i	27µM	i
O=C(CCc1ccccc1)c1ccc2c(c1)OCCCO2	4.1µM	?	3.2µM	4.3µM	0.63µM
O=S(=O)(CCN1CCN(c2ccccc2O)CC1)c1cc(Cl)ccc1Cl	i	nt	i	i	i
COc1ccc2[nH]c(C(=O)Nc3cccc(C)n3)cc2c1	?	nt	0.63µM	1.2µM	0.5µM
Cn1c(COc2ccccc2)nc2ccccc21	?	nt	3.98µM	15.1µM	?
Cc1ccccc1-c1ccnc2c(-c3ccc(F)cc3)c(C)nn12	nt	i	nt	?	nt
CC(C)(C)C(C(=O)Oc1ccccc1)c1ccccc1 (stereo not drawn)	i	nt	i	i	i
CN1CCN(NC(=O)/C=C/c2ccc(C(C)(C)C)cc2)CC1	i	nt	i	i	i
COc1ccc(/C(N)=N/OC(=O)c2ccc([N+](=O)[O-])c(C)c2)cc1OC	i	i	i	?	i
COCCCNC(=O)CSc1nc(-c2cccc(F)c2)[nH]c1-c1ccccc1	nt	i	nt	i	nt
COc1ccc(/C=N/NC(=O)c2cc(-c3ccccc3OC)nc3ccccc23)cc1COC(C)=O	i	i	i	i	i
Cc1csc(N2CCCC2=O)n1	i	i	i	i	i
CC(=O)[C@]1(O)CCC2C3C=C(Cl)C4=CC(=O)C5CC5[C@@]4(C)C3CC[C@]21C (stereo partly drawn)	nt	i	nt	nt	nt
Cc1cccc(NC(=O)c2cc(-c3ccc(C)s3)nc3ccccc23)n1	i	i	i	11µM	i
Cc1ccc(C(C)C)c(OC(C)C(=O)NCC2(N(C)C)CCCCC2)c1 (stereo not drawn)	nt	nt	nt	i	nt
O=C(COC(=O)C1CC2C=CC1C2)Nc1c(Br)cc([N+](=O)[O-])cc1Br (stereo not drawn)	i	nt	nt	nt	nt
SMILES	ELG1 genotoxic	SMN2 splice up	NPC1 promoter act	FLuc modulator	Rab9 promoter act
O=S(=O)(NCc1cccnc1)c1ccc(Cl)c2ccccc12	i	nt	i	i	i
COc1ccc(-c2cc(C(=O)OCC(=O)NC3CC3)c3ccccc3n2)cc1	i	nt	i	3.8µM	i
O=C(c1ccc(COc2ccc(Cl)cc2)cc1)N1CCCCC1	?	i	?	12µM	?
Cc1cc(C)nc(SCc2nc3ncccn3c2Br)n1	i	i	i	i	i
CCn1c(SCC(=O)NC(=O)Nc2ccc3c(c2)OCCO3)nnc1-c1cccs1	i	i	i	19µM	i
CCN1C(=O)c2ccc(C(=O)O)cc2C1=O	i	i	i	i	i
CCN(CC)S(=O)(=O)c1cc(C(=O)Nc2ccc(Cl)cn2)ccc1C	1.8µM	1.6µM	1.8µM	2.4µM	1.6µM
Cc1ccc(N(C(=O)Cn2nnc(-c3ccc(C)o3)n2)C(C(=O)NC2CCCC2)c2ccco2)cc1 (stereo not drawn)	i	28µM	i	i	i
Clc1ccc(N/N=C/c2cccnc2)cc1	i	?	i	16.9µM	i
O=C(NC1=NCCS1)c1sc2ccccc2c1Cl	2.9µM	13µM	1.3µM	2.1µM	1.1µM
Cc1ccc(-c2nc(-c3ccccn3)no2)cc1	i	nt	i	0.0849µM	0.0002µM
CCN(CC)c1ccc(/C=N/NC(=O)Nc2nonc2N)cc1	i	?	i	13.5µM	i
COc1ccc(C2=CC(=O)C=CC2=O)cc1	i	nt	i	8.5µM	i
Cc1c(C(=O)Nc2cccc3cccnc23)oc2ccccc12	i	i	i	i	?
O=C(NCCc1ccc(Cl)cc1)c1n[nH]c2ccccc12	i	i	i	?	?
COc1ccc(-c2nc3sc(CCNC(=O)c4cc(OC)c(OC)c(OC)c4)c(C)n3n2)cc1	nt	nt	nt	11µM	nt
CCC1CCCCN1C(=O)CCCOc1ccccc1 (stereo not drawn)	13µM	i	?	19µM	?
Cc1ccc(NC(=O)c2ccc3ccccc3n2)nc1	9.2µM	3.16µM	2.51µM	1.69µM	3.55µM
COC(=O)c1c(NC(=O)c2nc(SCc3ccc(F)cc3)ncc2Cl)sc2c1CCCC2	nt	i	nt	i	nt
Clc1cccc(CSc2nc3ccncc3[nH]2)c1	?	i	i	?	?
Cc1ccc(NC(=O)c2sc3ccccc3c2Cl)nc1	?	0.63µM	3.5µM	0.27µM	3.5µM
Nc1c2c(nc3sc4c(c13)CCCC4)-c1ccccc1CC2	0.731µM	nt	0.501µM	0.135µM	0.141µM
O=C(NC(=S)Nc1ccc(Cl)cn1)C12CC3CC(CC(C3)C1)C2	i	i	?	11µM	?
O=C(Nc1cc2c(cc1Cl)OCCCO2)c1ccccc1	6.3µM	11µM	?	13µM	2.8µM
CCC(=O)n1nc(-c2ccc(OC)cc2)nc1SC	?	?	i	19µM	?
SMILES	ELG1 genotoxic	SMN2 splice up	NPC1 promoter act	FLuc modulator	Rab9 promoter act
Cc1c(CCC(=O)NCCCn2ccnc2)c(=O)oc2cc3oc4c(c3cc12)CCCC4	i	nt	i	?	i
CCC12CN3CC(CC)(CN(C1)C3c1cc(Br)ccc1OC)C2=O (stereo not drawn)	nt	i	nt	i	nt
COc1ccc(NC(=O)c2cc3ccccc3o2)cc1	6.5µM	?	1.6µM	3.8µM	0.56µM
Cc1ccnc(NC(=O)CCCNC(=O)c2ccc(Cl)cc2)c1	?	nt	?	16.9µM	?
CCOC(=O)Cc1csc(NC(=O)Nc2ccc(OC(F)(F)F)cc2)n1	i	nt	i	2.4µM	i
COc1ccc(C(=O)NCCc2nnc3ccc(SCC(=O)Nc4ccccc4)nn23)cc1	?	nt	1.6µM	3µM	2.8µM
O=C(Cn1cnc2ccccc21)Nc1cccc(S(=O)(=O)N2CCCC2)c1	i	nt	i	i	i
O=C(CCC(=O)N(CC(=O)NC1CCCC1)Cc1ccccc1Cl)Nc1nccs1	i	nt	i	i	i
O=C(CN1C(=O)/C(=C/c2ccccc2)Sc2ccccc21)NCCCN1CCOCC1	i[9.26 µM]	nt	i	i	i
COc1ccc2cc(C(=O)NCc3ccc4c(c3)CCN4C(=O)c3ccc(F)cc3)[nH]c2c1	nt	nt	nt	i	nt
c1ccn2c(SCc3cn4ccsc4n3)nnc2c1	?	14µM	?	17µM	2.5µM
